For 17 compounds, Potency results are on record in PubChem BioAssay (NCATS).

Records with an inconclusive call do not appear. Where a call stands in place of a potency, no number is given. The source made the active and inactive calls. Calls come from the whole dose curve; as a rule, active = well fitted curve in the direction sought with a large enough effect; inconclusive = small, poorly fitted or top-dose-only effect, or another doubt; inactive = no such curve, though single readings can be large; an effect the other way counts as inactive or inconclusive.

Experiment [1] has as its target Luciferin 4-monooxygenase (Photinus pyralis) (UniProt P08659). Nature of the experiment: Biochemical firefly luciferase enzyme assay for NPC (AID 624030). Note: nearly all actives have a fitted effect of over 70% in size. Conditions: purified P. pyralis luciferase, luminescence, 5 min; series mostly up to 58.6 µM. In a few lines: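 Direct inhibition of firefly luciferase enzyme (10 nM final, 50 mM Tris Acetate) assessed by luminescence within 5 minutes. Percent activity scaled between DMSO and PTC124 positive control, with concentration-effect curves classified by fit quality and response.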

Experiment [2] can be described thus: S16 Schwann cell viability assay (CellTiter-Glo assay) (AID 624031). Note: nearly all actives have a fitted effect of over 70% in size. Conditions: S16 rat Schwann cells viability, 24 h; series mostly up to 57.5 µM. In a few lines:
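Rat S16 Schwann cells without reporter constructs received compound or DMSO for 24 h at 37 °C under 5% CO2. Cellular ATP was then quantified by CellTiter-Glo luminescence, with vehicle wells defined as 0% activity and cell-free wells as reference.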
In general terms: Cellular ATP, detected with luciferase, serves as a proxy for viable cell number.

Experiment [3] is described as follows: S16 Schwann cell PMP22 intronic element firefly luciferase assay (AID 624032). Note: nearly all actives have a fitted effect of over 30% in size. As to conditions: S16 rat Schwann cells, PMP22 element FLuc, 24 h; series mostly up to 57.5 µM. An outline of the steps:
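Luciferase reporter of PMP22 intronic-element expression in stably transfected S16 rat Schwann cells, read by ONE-Glo luminescence after 24 h compound exposure at 37 C. Activity scaled between DMSO (0%) and positive-control PTC124; concentration-effect curves quality-classified.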
Potency is the fitted concentration of half-maximal effect.

Sequence of Luciferin 4-monooxygenase (Photinus pyralis) (P08659 whole entry, looked up): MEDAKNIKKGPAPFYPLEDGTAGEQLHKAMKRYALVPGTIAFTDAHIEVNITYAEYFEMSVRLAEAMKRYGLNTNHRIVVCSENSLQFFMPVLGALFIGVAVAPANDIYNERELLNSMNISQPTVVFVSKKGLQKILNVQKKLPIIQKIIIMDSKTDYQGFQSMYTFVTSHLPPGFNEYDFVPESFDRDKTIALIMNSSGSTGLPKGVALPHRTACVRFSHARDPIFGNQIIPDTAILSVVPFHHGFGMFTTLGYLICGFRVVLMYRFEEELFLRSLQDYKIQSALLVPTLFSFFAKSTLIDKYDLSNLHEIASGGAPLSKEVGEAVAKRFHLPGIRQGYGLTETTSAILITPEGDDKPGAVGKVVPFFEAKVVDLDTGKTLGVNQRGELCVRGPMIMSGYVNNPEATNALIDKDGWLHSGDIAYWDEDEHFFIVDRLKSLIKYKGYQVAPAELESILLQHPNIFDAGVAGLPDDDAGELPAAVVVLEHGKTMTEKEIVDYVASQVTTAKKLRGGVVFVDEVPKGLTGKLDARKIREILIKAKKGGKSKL

Turning to `NC(=O)N1c2ccccc2CC(=O)c2ccccc21`, the Potency result in experiment [1] and in experiment [2] was “inactive” throughout.

As to `NC(=O)c1cccnc1`, the Potency entry in experiment [1] and in experiment [2] was “inactive” throughout.

Regarding `N[C@@H](C(=O)N[C@@H]1C(=O)N2C(C(=O)O)=C(Cl)CS[C@H]12)c1ccccc1`, the Potency result in experiment [1] and in experiment [2] was “inactive” each time.

Consider `CCCCCCNC(=O)n1cc(F)c(=O)[nH]c1=O`, for which the Potency result in experiment [1] and in experiment [2] was “inactive” each time.

Regarding `CC(C)(C)C(=O)OCOP(=O)(COCCn1cnc2c(N)ncnc21)OCOC(=O)C(C)(C)C`, the Potency entry in experiment [1] and in experiment [2] was “inactive” throughout.

As to `CCOC(=O)c1ccc(OC(=O)CCCCCN=C(N)N)cc1`, the Potency result in experiment [1] and in experiment [2] was “inactive” each time.

For the compound `Cc1nnc(C(=O)NC(C)(C)c2nc(C(=O)NCc3ccc(F)cc3)c(O)c(=O)n2C)o1`, the Potency result in experiment [1] is “inactive”.

Consider `COc1nc(N)nc2c1ncn2[C@@H]1O[C@H](CO)[C@@H](O)[C@@H]1O`, for which the Potency result in experiment [1] and in experiment [2] was “inactive” in each case. In addition, the Potency in experiment [3] was 2.03 µM (active).

`O=C(O)CSCC(=O)NC1CCSC1=O` (configuration not stated): the Potency entry in experiment [1] is “inactive”.

Regarding `COc1cc(NCc2ccc3nc(N)nc(N)c3c2C)cc(OC)c1OC`, the Potency entry in experiment [1] is “inactive”. Also, in experiment [2], the Potency is 28.7 µM (active).

With `CNS(=O)(=O)CCc1ccc2[nH]cc(C3CCN(C)CC3)c2c1`, in experiment [1], the Potency entry was “inactive”.

With `CC(C)(C#N)c1cc(Cn2cncn2)cc(C(C)(C)C#N)c1`, the Potency result in experiment [1] and in experiment [2] was “inactive” each time.

`CC(C)Cn1cnc2c(N)nc3ccccc3c21`: the Potency entry in experiment [1] and in experiment [2] was “inactive” each time.

Regarding `CCOC(=O)c1ccc(C#Cc2ccc3c(c2)C(C)(C)CCS3)nc1`, the Potency result in experiment [1] and in experiment [2] was “inactive” in each case.

On to `O=c1oc2c(O)c(O)cc3c(=O)oc4c(O)c(O)cc1c4c23`, for which the Potency in experiment [1] was 36.1 µM (active). Moreover, in experiment [2], the Potency entry is “inactive”.

For the compound `CCCOc1ccc(C(=O)OCCN(CC)CC)cc1N`, the Potency result in experiment [1] was “inactive”.

`COc1c(N2CCNC(C)C2)c(F)cc2c(=O)c(C(=O)O)cn(C3CC3)c12` (configuration not stated): the Potency result in experiment [1], in experiment [2] and in experiment [3] was “inactive” in each case.
